From PubChem BioAssay (NCATS)
Results filed as inconclusive are left out. Calls of active or inactive are those of the source. Calls follow the shape of the dose curve; as a rule, active = well fitted cell-killing curve with a large enough effect; inconclusive = small, poorly fitted or top-dose-only effect, or effect the other way; inactive = no such curve, though single readings can be large or run the other way.

Legend:
[1] = Quantitative High-Throughput drug screen in 47 multiple myeloma cell lines against the NCATS MIPE library collection: KMS34_JCRB cell viability assay (AID 1918985); also: nearly all actives have a fitted effect of over 40% in size
In short: (§1)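 Myeloma cells (500/well) treated with MIPE 4.0 compounds for 48 h at 37 °C, 5% CO2. Viability read as ATP via CellTiter-Glo luminescence after 5 min at RT; DMSO-only wells = 100%, media-only = 0% viability.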

[2] = Quantitative High-Throughput drug screen in 47 multiple myeloma cell lines against the NCATS MIPE library collection: OPM1_PLB cell viability assay (AID 1918989); also: nearly all actives have a fitted effect of over 40% in size
In short: as §1

[3] = Quantitative High-Throughput drug screen in 47 multiple myeloma cell lines against the NCATS MIPE library collection: U266_ATCC cell viability assay (AID 1919864); also: nearly all actives have a fitted effect of over 35% in size
In short: as §1

[4] = Quantitative High-Throughput drug screen in 47 multiple myeloma cell lines against the NCATS MIPE library collection: OCIMY5_PLB cell viability assay (AID 1918988); also: nearly all actives have a fitted effect of over 65% in size
In short: as §1

[5] = Quantitative High-Throughput drug screen in 47 multiple myeloma cell lines against the NCATS MIPE library collection: SKMM1_PLB cell viability assay (AID 1919863); conditions: SKMM1 myeloma viability, CellTiter-Glo ATP, 48 h; viability: hits give low values; also: nearly all actives have a fitted effect of over 35% in size
In short: as §1

[6] = Quantitative High-Throughput drug screen in 47 multiple myeloma cell lines against the NCATS MIPE library collection: XG1_PLB cell viability assay (AID 1919866); also: nearly all actives have a fitted effect of over 35% in size
In short: as §1

[7] = Quantitative High-Throughput drug screen in 47 multiple myeloma cell lines against the NCATS MIPE library collection: VP6_DJ cell viability assay (AID 1919867); also: nearly all actives have a fitted effect of over 40% in size
In short: as §1

[8] = Quantitative High-Throughput drug screen in 47 multiple myeloma cell lines against the NCATS MIPE library collection: UTMC2_PLB cell viability assay (AID 1919868); conditions: CellTiter-Glo ATP luminescence, 48 h; viability (% of DMSO control): at 45.8 µM (top of the series); also: nearly all actives have a fitted effect of over 55% in size
In short: as §1

[9] = Quantitative High-Throughput drug screen in 47 multiple myeloma cell lines against the NCATS MIPE library collection: XG6_PLB cell viability assay (AID 1919865); also: nearly all actives have a fitted effect of over 40% in size
In short: as §1

[10] = Quantitative High-Throughput drug screen in 47 multiple myeloma cell lines against the NCATS MIPE library collection: OCIMY7_PLB cell viability assay (AID 1918987); also: nearly all actives have a fitted effect of over 65% in size
In short: as §1
Potency is read from the fitted curve at half-maximal effect.

CCc1ccc(CCOc2ccc(CC3SC(=O)NC3=O)cc2)nc1 (centres undefined)
inactive: Potency [1] | Potency [2] | Potency [3]

COc1ccc(COc2cc3oc(=O)c4cc(C(C)O)ccc4c3cc2OC)cc1 (centres undefined)
active: Potency [1] 18.7 µM | Potency [4] 20.9 µM | Potency [2] 18.7 µM | Potency [5] 20.9 µM | Potency [3] 13.2 µM | Potency [6] 13.2 µM | Potency [7] 14.8 µM | Potency [8] 20.9 µM

N[C@@H]1CONC1=O
inactive: Potency [1] | Potency [2] | viability [5] 132% | Potency [3] | Potency [6] | Potency [8]
active: Potency [7] 20.9 µM

NC[C@H](O)c1ccc(O)c(O)c1
active: Potency [4] 1.32 µM | Potency [7] 2.96 µM
inactive: Potency [1] | Potency [3] | Potency [9] | Potency [6]

CC(C)OC(=O)C1=CN(C(=O)c2ccc(F)c(F)c2)CC(C)(C)c2c1[nH]c1ccccc21
inactive: Potency [1] | Potency [2] | viability [5] 104% | Potency [9] | Potency [6] | Potency [8]
active: Potency [7] 1.87 µM

CCN(c1ccccc1)c1cc(NC)[n+](C)c(C)n1
active: Potency [1] 26.4 µM
inactive: Potency [2] | Potency [6] | Potency [7] | Potency [8]

COc1ccc(-c2ccc3c(N4CCOCC4)nc(N4C[C@@H](C)O[C@@H](C)C4)nc3n2)cc1CO
active: Potency [1] 0.469 µM | Potency [4] 1.48 µM | Potency [2] 0.935 µM | Potency [5] 1.66 µM | Potency [3] 0.332 µM | Potency [6] 0.187 µM | Potency [7] 0.296 µM | Potency [8] 0.526 µM

Cc1cc(C=c2sc3nc4ccccc4n3c2=O)c(C)n1-c1ccccc1
active: Potency [1] 14.8 µM
inactive: Potency [7]

COc1ccc(C2=N[C@H](c3ccc(Cl)cc3)[C@H](c3ccc(Cl)cc3)N2C(=O)N2CCNC(=O)C2)c(OC(C)C)c1
active: Potency [10] 8.33 µM | Potency [4] 18.7 µM | Potency [5] 5.9 µM | Potency [3] 20.9 µM | Potency [9] 2.64 µM

CC1(C)SCCN(S(=O)(=O)c2ccc(OCC#CCO)cc2)[C@@H]1C(=O)NO
inactive: Potency [2] | Potency [6]
active: Potency [10] 5.26 µM | Potency [4] 5.26 µM | Potency [5] 0.118 µM

NCCc1ccc(O)c(O)c1
active: Potency [1] 8.33 µM | Potency [3] 23.5 µM | Potency [7] 23.5 µM
